High-throughput results as filed in PubChem.
D1 ag – activates the human D1 dopamine receptor; HEK293 T-REx D1 cells, calcium flux, agonist mode; activation, % at 2 µM; hit rate 1% among 360,000; AID 504660; in the data active means activation above about 30%; further: 0% is about no effect
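Agonism was scored from calcium flux recorded over 180 s (1 read/s) after pintool compound addition, following a 10-cycle baseline. Cells were inducible force-coupled HEK293 TREx D1, plated overnight at 30 C and loaded with no-wash calcium dye.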
D1 potentiator – human D1 dopamine receptor positive modulation | HEK293 TREx D1 cells, calcium flux, dopamine EC20 potentiation | potentiation, % at 10 µM | hit rate 0.036% among 360,000; in the data active means potentiation above about 30%; further: 0% is about no effect
D1 antagonist – blocks dopamine activation of the human D1 receptor; HEK293 TREx D1 cells, calcium flux, dopamine EC80; stronger effect = lower value; AID 504652; activity change, negative = inhibition, % at 10 µM; hit rate 3.2% among 360,000; in the data active means activity change below about -30%; further: on the % scale 0 is the no-effect control and ±100 the full control effect
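Cells carrying a force-coupled, tetracycline-inducible human D1 receptor report calcium flux. Each well gets a 10 s baseline, compound with 180 s monitoring, then an EC80 dopamine stimulus with a second 180 s kinetic read.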
D3 antag – blocks the human D3 dopamine receptor; P35462; D3R cells, DiscoveRx beta-arrestin luminescence, antagonist mode; stronger effect = lower value; max response, negative = inhibition, %; hit rate 2.5% among 360,000; in the data active means max response below about -50%; inconclusive means no clear call, values can overlap the other calls; further: on the % scale 0 is the no-effect control and ±100 the full control effect
Target sequence (P35462 whole entry, looked up): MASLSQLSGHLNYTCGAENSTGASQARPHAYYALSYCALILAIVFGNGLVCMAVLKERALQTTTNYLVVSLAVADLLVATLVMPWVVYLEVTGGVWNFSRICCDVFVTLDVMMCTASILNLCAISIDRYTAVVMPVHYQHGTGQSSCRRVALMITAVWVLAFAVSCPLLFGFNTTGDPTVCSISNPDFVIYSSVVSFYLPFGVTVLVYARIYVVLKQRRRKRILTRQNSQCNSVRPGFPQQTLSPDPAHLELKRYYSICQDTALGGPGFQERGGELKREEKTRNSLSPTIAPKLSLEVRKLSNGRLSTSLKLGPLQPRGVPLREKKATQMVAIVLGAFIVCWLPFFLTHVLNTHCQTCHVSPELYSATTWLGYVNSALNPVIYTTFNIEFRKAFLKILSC
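Cells plated overnight at 1500 cells/well, then exposed to library compounds with dopamine controls for 90 minutes at 37 degrees C. DiscoveRx reagent added for 30–60 minutes at room temperature; luminescence read, quantitative HTS format.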
DRD3 agonist – agonists of human D3 dopamine receptor | hit rate 0.58% among 410,000 | D3R DiscoveRx beta-arrestin cells, luminescence, 90 min | P35462 | max activation, % | AID 652048; in the data active means max activation above about 30%; further: 0% is about no effect
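Cells at 1500/well, incubated overnight, then treated with pinned compounds (dopamine as control) for 90 min at 37 degrees C. DiscoveRx reagent added for 30 - 60 minutes at room temperature; luminescence read.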
* marks the source's active call; other numbers are inactive results; ? = inconclusive; . = no result shown; ! = repeats disagree. Hits are enriched below; roughly 6.1% of the tested compounds scored in any of these assays.

SMILES	D1 ag	D1 potentiator	D1 antagonist	D3 antag	DRD3 agonist
Cc1ccc(S(=O)(=O)Nc2ccccc2-c2ccccc2NS(=O)(=O)c2ccc(C)cc2)cc1	1.6	-4.5	-1.7	20.8	7.0
CCOc1ccc(CCNC(=O)C(C)N2C(=O)CC(C)(C)Sc3ccccc32)cc1 (centres undefined)	38.4*	-9.2	-0.6	11.6	-11.2
FC(F)(F)c1ccccc1NC(=S)NC1CCN(Cc2ccccc2)CC1	8.1	4.2	-0.1	-58.1*	-20.1
Cc1ccc(N2C(=O)C(CC(=O)Nc3ccccc3)N(CCC3=CCCCC3)C2=O)cc1 (centres undefined)	12.1	-3.2	7.9	.	-15.6
Cc1ccc(SCC(=O)OCC(=O)N(C)CC(=O)Nc2ccc(F)cc2)cc1C	53.1*	7.5	62.1	27.6	-2.3
Cc1ccc(-c2c3c(=O)n(C)c(=O)n(C)c3c3n2-c2ccccc2NC3c2ccc(C)cc2O)cc1 (centres undefined)	9.4	-0.8	-12.6	.	47.1*
Cc1ccc2nc(-c3cccc(NC(=O)c4cccc5ccccc45)c3)oc2c1	1.7	-2.2	-9.7	.	2.6
CC1CCN(CC(=O)NNC(=O)c2cccc(Br)c2)CC1	-0.4	-1.1	-3.5	-50.0*	-34.0
COc1cccc(NC(=O)C2CCN(c3ccc(Sc4ccc(C)cc4)nn3)CC2)c1	1.9	0.6	-2.0	.	7.6
COc1ccc(N2CCN(C(=O)c3ccc(Cl)c(S(=O)(=O)N4CCCC4)c3)CC2)cc1	1.2	-3.5	-34.3*	52.6	-1.1
O=C(O)CN1C(=O)NC2NC(=O)NC21 (centres undefined)	0.3	-5.7	5.6	16.1	-3.6
COc1ccc(-c2noc(-c3ccc(N4CCCC4)c([N+](=O)[O-])c3)n2)cc1OC	7.3	-1.8	-38.1*	.	11.4
COC(=O)c1c(C)oc(C)c1S(=O)(=O)N(C)C1CCCCC1	1.4	-2.1	-45.5*	0.0	-6.0
Cn1c(C(=O)O)cc2cc(Oc3ccccc3)ccc21	3.2	0.2	11.7	3.9	-2.1
CCOC(=O)c1ccc(NC(=O)c2c(N)n(C)c(=O)n(C)c2=O)cc1	.	.	.	23.1	23.6
CCC(=O)Nc1ccc(CC)cc1-c1nc2ccccc2n(CC(=O)c2ccc(OC)cc2)c1=O	0.3	1.8	-2.9	.	-9.8
COc1ccc(C(C(=O)NCc2ccccc2)N(C(=O)Cn2nnc3ccccc32)c2ccc(F)cc2)cc1 (centres undefined)	4.8	-0.9	1.9	.	1.3
Cc1cc(C(=O)COC(=O)c2ccc(N)c([N+](=O)[O-])c2)c(C)n1-c1ccc2c(c1)OCO2	6.8	-4.0	-25.1	-10.7	0.0
Cc1ccc2[nH]c(-c3ccccc3)c(CN3CCN(C)CC3)c(=O)c2c1	2.4	-1.2	-13.4	-76.0*	-8.0
O=C(N/N=C/C1CC=CCC1)c1ccc(Cl)cc1O (centres undefined)	22.9	-16.2	-36.6*	18.0	-4.0
COc1ccc(C(c2c(C)n(C)n(-c3ccccc3)c2=O)c2c(C)n(C)n(-c3ccccc3)c2=O)c(OC)c1OC	3.0	-0.7	10.1	16.7	2.0
COC(=O)c1ccccc1NC(=O)C1=C(C)C(=O)OC12CCC(C)CC2 (centres undefined)	1.4	-2.7	-0.6	.	8.4
Cc1nc(CNS(=O)(=O)c2ccc3c(c2)CCCC3)cs1	9.9	-10.8	-46.5*	-3.4	2.2
CC1(C)C2CCC1(C)C(OCC[N+](C)(C)CC(=O)OC1CCCCC1)C2 (centres undefined)	0.9	-3.1	-65.9*	10.0	-6.5
CN(C)CC#CCC(O)(c1ccccc1)c1ccccc1	1.9	-7.7	-10.5	12.2	-9.0
SMILES	D1 ag	D1 potentiator	D1 antagonist	D3 antag	DRD3 agonist
CN1C(=O)C(CC#N)(C2(CC#N)C(=O)N(C)c3ccccc32)c2ccccc21 (centres undefined)	.	.	.	-8.8	9.1
N[C@@H](CO)c1nnc([C@H](CCC(=O)O)NC(=O)C2CCNCC2)o1	0.4	-6.0	-37.9*	-5.0	4.8
COc1ccc(-c2noc(C3CC(=O)N(c4ccc5c(c4)OCCO5)C3)n2)c(OC)c1 (centres undefined)	4.9	1.8	2.4	.	-1.6
Cc1ccc(-n2[nH]c(C)c(/C=N/Nc3ccc([N+](=O)[O-])cc3[N+](=O)[O-])c2=O)cc1	5.7	-10.3	-6.7	-56.5*	-20.7
Cc1ccc(Cl)cc1NC(=O)Nn1cnnc1	1.4	6.7	-1.0	8.2	-11.2
Cc1ccc(S(=O)(=O)/N=C2\C=C(Nc3cccc(C(=O)O)c3)C(=O)c3ccccc32)cc1	3.4	-7.2	6.7	?	-23.6
Nc1nc(NC(=O)c2cccc(S(=O)(=O)N3CCCCCC3)c2)nc(-c2ccccc2)n1	1.3	2.5	-5.7	-17.6	34.1*
CCc1cc(C(=O)Nc2c(C)nn(Cc3ccccc3Cl)c2C)no1	-2.3	0.6	-2.6	.	-19.0
